Results on 87 compounds are retold here after PubChem BioAssay AID463173 (ICCB-Longwood Screening Facility, Harvard Medical School, 2010).

Each structure is given as a SMILES string. About 4,300 (8.3%) of roughly 52,000 compounds were called active. Shown is part of a subset that was picked to be rich in actives. Values without a mark were called inactive. Cut-off read from the data, not from the text of the source: active = survival mostly below about 52% (no sharp cut-off); inactive = mostly above about 56%.

For the assay, the system named is DeltatarO mutant. Description: S. aureus survival, RN4220 and DeltatarO strains – OD600, teichoic acid synthesis inhibitors, primary screen (AID 463173). The following applies: S. aureus RN4220 wild type/DeltatarO growth, OD600, 18 h, active compounds read low, screened at 18.75 µg/mL (by protocol).
Regarding `CC(C)Sc1oc(-c2cccs2)nc1S(=O)(=O)c1ccc(Cl)cc1`, the survival was 66%.
In the case of `CCc1ccc(NC(=O)c2ccc(Cn3nc(N4CCN(c5ccccc5)CC4)ccc3=O)o2)cc1` it was 83%; in that of `CCN(C(=O)Cn1ncc2c1-c1cc(C)ccc1OC2)c1cc(Cl)ccc1OC`, 31% (active).
In the case of `Cc1oc(-c2cccc(Br)c2)nc1CN1CCC(C(=O)NCCc2ccc(Cl)cc2)CC1` it was 76%; in that of `COc1ccc(N2CCN(C(=O)c3ccc(NC(=O)c4nsc5ccccc45)cc3)CC2)cc1`, 84%; in that of `Cc1ccc(NC(=O)CN(Cc2ccccc2)S(=O)(=O)c2ccc3nc(C)sc3c2)c(C)c1`, 83%.
As for `CCc1c(C)[nH][n+]2cnn(Cc3ccc(Cl)cc3)c2c1=O`, the survival is 89%.
Next, `N#CC(C#N)=Cc1cn(CCOc2ccc3c(c2)OCO3)c2ccccc12`: 98%; `CC(C)CC(C(=O)NCc1ccc(F)cc1)N1Cc2ccccc2C1=O` (configuration not stated): 88%.
Next, `CC(C)c1ccc(/C=C(\C#N)c2nc(-c3ccc(O)cc3)cs2)cc1`: -1% (active).
Next, `CCOc1ccccc1NC(=O)Nc1nnc(N(C)Cc2ccccc2)s1`: 53% (active); `O=C(Nc1nnc(S(=O)(=O)N2CCCCCC2)s1)c1ccccc1F`: 47% (active); `O=C1c2oc3ccc(F)cc3c(=O)c2C(c2cccc([N+](=O)[O-])c2)N1CCCN1CCOCC1` (configuration not stated): 84%.
Consider `CCOc1ccc(N2CC(c3nc4ccccc4n3Cc3cccc(Cl)c3)CC2=O)cc1` (configuration not stated), for which the survival is 37% (active).
Next, `c1ccc(Cc2[nH]nc3ccccc23)cc1`: 89%; `CCn1nc(-c2ccccc2)c(-c2ccccc2)c(C(=O)Nc2ccc(S(N)(=O)=O)cc2)c1=O`: 66%; `Cc1ccc(CC(=O)NCc2nc(-c3cccc(C)c3)no2)cc1`: 69%.
In the case of `Cc1oc(-c2cccc(Cl)c2)nc1Cn1c(SCc2ccc(F)cc2)nc2cccnc21` it was 85%; in that of `COC(=O)c1ccc(Cn2nnc3c(=O)[nH]c(C4CCCN(S(=O)(=O)c5cccc(Cl)c5)C4)nc32)cc1` (configuration not stated), 94%; in that of `CCc1ccc(NC(=O)C(NS(=O)(=O)c2cccs2)C(C)C)cc1` (configuration not stated), 55% (active).
Next, `CCN1CCc2c(sc(NC(=O)CSc3ccccc3)c2-c2nc3ccccc3s2)C1`: -5% (active); `COc1ccc(-c2noc(-c3cccc(OC)c3OC)n2)cc1`: 8% (active).
As for `Cc1cc(C)c(/C=C/c2onc(C)c2S(=O)(=O)N2CCC(C(=O)Nc3ccc(Cl)c(C(F)(F)F)c3)CC2)c(C)c1`, the survival was 67%.
Next, `O=C(NC1CCCCC1)N1CCN(Cc2ccccc2)CC1`: 69%.
As for `CCN(CC)C(=O)CSc1nc2c(c(=O)n(C)c(=O)n2C)n1Cc1ccccc1`, the survival is 76%.
Take `COc1cccc(Nc2nc(-c3ccccc3)c3cc(C)ccc3n2)c1`: the survival was 12% (active).
Next, `Cc1ccc(CCNC(=O)c2ccc3c(c2)N(Cc2ccc(F)cc2)CCS3)cc1`: 71%.
Regarding `O=C(NCCC1=CCCCC1)c1ccc2c(c1)N(Cc1ccccc1)C(=O)c1ccccc1S2=O` (configuration not stated), the survival is 70%.
Next, `Cc1ccc(-c2noc(-c3cccnc3NCc3ccco3)n2)cc1`: 65%; `Cc1ccc(-c2nc3cc(C(C)C)ccc3o2)cc1NC(=O)c1cc([N+](=O)[O-])ccc1N1CCOCC1`: 62%; `CCc1c(C)sc2c1CCN(C(=O)Nc1cc(C)cc(C)c1)C2c1ccccc1` (configuration not stated): 55%.
In the case of `Cc1cc(C)c(Cn2c(=O)n(CCC(=O)NCc3ccc4c(c3)OCO4)c(=O)c3ccccc32)c(C)c1` it was 108%.
Next, `CCOc1ccc(NC(=O)C(C)Sc2nnc3cc(C)c4ccccc4n23)cc1` (configuration not stated): 73%.
For the compound `COc1ccc(CN(C(=O)c2ccco2)c2ccccc2)cc1`, the survival is 96%.
Consider `COc1ccc(S(=O)(=O)NCc2ccc3c(c2)CCN3C(=O)c2ccc(C)cc2)cc1Cl`, for which the survival was 112%.
Next, `COc1ccccc1CNC(=O)CCCc1nnc2n(CC(C)C)c(=O)c3sccc3n12`: 95%; `O=C(CSc1ncn[nH]1)N1CCOCC1`: 73%; `COC(=O)c1ccc2c(=O)n(CCCCCC(=O)N3CCN(c4cc(Cl)ccc4C)CC3)c(=O)[nH]c2c1`: 129%.
Next, `COc1cccc(CNC(=O)COc2cc(=O)n(C)c3ccccc23)c1`: 72%; `Cc1ccc(Nc2c(-c3cc(Br)ccc3F)nc3cc(C)ccn23)cc1`: 32% (active); `Cc1cccc(N2CCN(S(=O)(=O)c3c(C)[nH]c(=O)[nH]c3=O)CC2)c1C`: 84%.
Next, `C=CS(=O)(=O)c1ccc(Oc2ccc(S(=O)(=O)C=C)cc2)cc1`: 103%; `COc1ccc(NC(=O)C(Cc2ccccc2)n2cccc2)cc1OC` (configuration not stated): 79%; `COc1ccc(-c2csc3nc(-c4ccc(F)cc4)oc(=O)c23)cc1OC`: 48% (active).
Regarding `CCN1CCN(c2ncc3c(n2)CCN(Cc2cc(Br)cs2)C3)CC1`, the survival was 6% (active).
On to `COC(=O)c1cc(OC)c(OC)cc1NC(=O)c1ccc2c(c1)CCN2S(C)(=O)=O`, for which the survival was 37% (active).
Next, `CCOc1ccc(CCNC(=O)c2cnc3sc(N(CC)CC)nn3c2=O)cc1OCC`: 122%; `O=C(Nc1cc(Cl)cc(Cl)c1)c1ccc(F)c(S(=O)(=O)N2CCN(c3ccccc3F)CC2)c1`: 84%.
As for `CCOc1ccc(-n2c(=O)c3c(C)c(C)sc3n(Cc3cc(=O)n4cc(Cl)ccc4n3)c2=O)cc1`, the survival was 69%.
Next, `CC1CCC(Nc2ncnc3onc(-c4ccc(Cl)cc4)c23)CC1` (configuration not stated): 47% (active); `Cc1cccc(C(=O)N2CCCCC2CCN2CCCCC2)c1` (configuration not stated): 80%.
As for `CCc1ccc(NC(=O)CSc2nc(C)c(C(=O)Nc3ccc(Cl)cc3)c(-c3ccc(OC)cc3)c2C#N)cc1`, the survival was 92%.
In the case of `CCOC(=O)C1=C(SCC)c2cc3c(n2C1=O)CCCC3`, the survival was 83%.
Next, `CC(C)c1ccc(NC(=O)C(C)N(c2ccccc2)S(C)(=O)=O)cc1` (configuration not stated): 65%; `O=C(CSCn1nnc2c(=O)[nH]c(Cc3ccc(F)cc3)nc21)Nc1ccccc1`: 52%.
In the case of `Cc1ccc(Cl)cc1-n1ncc2c(NCCc3ccccc3)ncnc21` it was 60%; in that of `CC(=O)c1ccc(NC(=O)Cn2cc(S(=O)(=O)Cc3ccccc3Cl)c3ccccc32)cc1`, 74%.
Next, `CCc1ccccc1NC(=O)CN(c1ccccc1OC)S(=O)(=O)c1ccc(C)cc1`: 36% (active).
`CCOCCc1nn2c(=O)cc(COC(=O)c3ccc(NC(=O)C4CCCCC4)cc3)nc2s1`: the survival was 70%.
As for `Cn1c(=O)n(C)c2cc(CNCc3ccc(F)cc3)ccc21`, the survival is 92%.
In the case of `CCCn1c(SCC(O)c2ccccc2)nc2ccccc21` (configuration not stated) it was 86%.
Next, `COc1ccc(CCNC(=O)CCc2c(C)nc3cc(-c4ccc(Cl)cc4)nn3c2C)c(OC)c1`: 108%; `COc1ccccc1-c1nnc(C2CCN(C(=O)c3cccc(Cl)c3)CC2)o1`: 88%.
Regarding `O=C(C1CCC(CNS(=O)(=O)c2ccc(Br)s2)CC1)N1CCN(c2ccc(F)cc2)CC1` (configuration not stated), the survival is 74%.
Next, `COc1ccc(C)cc1NC(=O)N(Cc1ccc(C)o1)C1CCN(C(C)=O)CC1`: 8% (active); `O=C(NCCc1ccccc1)c1ccc2c(c1)N(Cc1ccc(Cl)cc1)C(=O)c1ccccc1S2(=O)=O`: 89%; `CCOC(=O)c1c(C)[nH]c(CCC(=O)NCc2ccccc2C)c1C`: 80%.
Next, `CCCCSC1=NC(C)(C)CC(C)O1` (configuration not stated): 79%; `CCc1ccc(-n2nc(CO)c(C(=O)NCc3cccs3)n2)cc1`: 60%.
Next, `Cc1ccc2c(c1)N(C(=O)N1CCC(C(=O)NCc3ccccc3F)CC1)CC(C)O2` (configuration not stated): 79%.
Regarding `CN(C)c1ccc(CNC(=O)C2CCCN(S(=O)(=O)c3ccc4c(ccn4C)c3)C2)cc1` (configuration not stated), the survival was 83%.
In the case of `O=CN(Cc1ccco1)C1(C(=O)NC2CCCCC2)CCCCC1`, the survival was 76%.
Next, `Cc1ccc(NC(=O)Cn2c(=O)n(CC(=O)NCCc3ccccc3)c(=O)c3ccccc32)cc1`: 89%; `CCC(=O)Nc1ccc2nc3c(=O)n(C)c(=O)n(C)c3nc2c1`: 66%; `COC(=O)c1ccc(Nc2cc(=O)[nH]c(=O)[nH]2)cc1`: 79%.
Next, `Cc1ccc(N2C(=O)SC(Nc3ccccc3)C2=O)cc1` (configuration not stated): 83%; `CCOC(=O)c1cc(OC(=O)c2cc(OC)c(OC)c(OC)c2)n(-c2ccccc2)n1`: 54% (active).
On to `Cc1cccc(C2C=C(c3ccc(C)c(C)c3)Nc3nnnn32)c1` (configuration not stated), for which the survival is 6% (active).
Next, `CCc1ccc(NC(=O)C(=O)NCCc2csc(-c3ccc(C(F)(F)F)cc3)n2)cc1`: 99%; `CCOC(=O)N1CCC(NC(=O)c2cnn(-c3ccc(C)cc3C)c2C2CCN(C(=O)OC(C)(C)C)CC2)CC1`: 124%.
Next, `CCSc1ncc(Cl)c(C(=O)Nc2nc3ccc(OC)cc3s2)n1`: 83%; `Cc1cc(Nc2ccc(Br)cc2)nc(C)n1`: 51%.
Next, `COc1ccccc1N1CCN(C(=O)COc2ccccc2C#N)CC1`: 81%.
As for `COc1ccccc1CN1C(=O)CN(C2CCCCCC2)C(=O)C1c1ccc(C)cc1` (configuration not stated), the survival was 88%.
Next, `CCCc1nnc(NC(=O)c2nc(SCC)ncc2Cl)s1`: 76%; `O=C(Cn1c(=O)oc2cc(S(=O)(=O)N3CCCCCC3)ccc21)NCc1ccccc1Cl`: 78%.
Next, `CCOC(=O)Nc1ccc(C(=O)OC)cc1`: 75%.
